Source: PubChem BioAssay (National Center for Advancing Translational Sciences (NCATS))
The full list was thinned out, with hits kept by preference.
LASV entry inh – Lassa virus entry inhibition | Lassa virus pseudotype entry inhibition, cell reporter | Potency, µM (highest dose often 37.9 µM), without a hit: top-dose activity change, negative = inhibition, most hits filed as inhibitors | actives 1.2% (n = 300,000) | AID 540256; calls by dose curve; tested in HEK293 cells; also: potency is read from the fitted curve at half-maximal effect; % is scaled to controls: 0 for no effect and ±100 for the full control effect; nearly all actives have a fitted effect of over 50% in size
Shiga inhibitor – blocks Shiga toxin action in Vero cells; Vero cells, Shiga toxin protein synthesis inhibition reporter; inhibition, % at 38.7 µM; actives 9.2% (n = 290,000); AID 2315; in the data active = inhibition mostly above about 28%, no sharp cut-off; inactive = mostly below about 43%; also: 0% is about no effect
Vaccinia mCherry – vaccinia inhibition (mCherry reporter); Potency, µM (titrated, usually from 36.5 µM), inactives show top-dose activity change, negative = inhibition, actives largely listed as inhibitors; actives 0.63% (n = 310,000); Vaccinia virus mCherry reporter infection, fluorescence; calls by dose curve; tested in A549 cells; also: potency is read from the fitted curve at half-maximal effect; % is scaled to controls: 0 for no effect and ±100 for the full control effect; nearly all actives have a fitted effect of over 35% in size
Cycloheximide cs – counter-screen for Shiga toxin inhibitors: cycloheximide protein synthesis inhibition | actives 12% (n = 300,000) | cell reporter, cycloheximide protein synthesis inhibition counterscreen | max response, %; in the data active = max response mostly above about 13%, no sharp cut-off; inactive = mostly below about 14%; also: read at 38.3 µM for the half of the compounds with a filed dose; 0% is about no effect
VACV Venus inh – inhibitors of vaccinia virus (Venus reporter); Vaccinia virus Venus reporter expression, fluorescence; Potency, µM (top dose mostly 36.5 µM), inactives show top-dose activity change, negative = inhibition, hits mostly inhibitors; actives 0.46% (n = 330,000); AID 720580; calls by dose curve; tested in A549 cells; also: potency is read from the fitted curve at half-maximal effect; % is scaled to controls: 0 for no effect and ±100 for the full control effect; nearly all actives have a fitted effect of over 30% in size
Marburg entry inh – Marburg virus entry inhibition | AID 540276 | Marburg virus pseudotyped entry inhibition, cell reporter | Potency, µM (series often up to 37.8 µM), for inactives: at the highest dose activity change, negative = inhibition, most hits filed as inhibitors | actives 1.8% (n = 300,000); calls by dose curve; tested in HEK293 cells; also: potency is read from the fitted curve at half-maximal effect; % is scaled to controls: 0 for no effect and ±100 for the full control effect
An asterisk follows results filed as active; i = inactive; ? = inconclusive; · = no result shown; ! = not confirmed by another sample; [ ] = dose if it differs, or a comment.

SMILES | LASV entry inh | Shiga inhibitor | Vaccinia mCherry | Cycloheximide cs | VACV Venus inh | Marburg entry inh
Cc1cnc(NS(=O)(=O)c2ccccc2)c(C)n1 | · | 11 | · | -3 | · | ·
CCCCNc1ccc(-c2nc(-c3ccccc3)no2)cc1[N+](=O)[O-] | -7%[46.1 µM] | · | -6% | · | 4% | -10%[46.1 µM]
Cc1cccc(-c2cc3nc(-c4ccccc4)cc(=O)n3[nH]2)c1 | ? | 49 | -22% | 21* | -13% | ?
O=C(c1cccs1)N1N=C(c2ccccc2)CC1c1ccccc1O (centres undefined) | 30%[46.1 µM] | 3 | -11% | -1 | ? | ?
C=Cn1c(C(=O)O)ccc1-c1ccc(CC)cc1 | · | 35 | · | 42* | · | ·
Cc1ccc(-c2ccc(CO)o2)cc1N | -25% | 55* | ? | 25* | -6% | -13%[46.1 µM]
OCCCNc1nc(-c2ccc(Cl)cc2)nnc1-c1ccccc1 | 4% | 22 | -29% | 20* | ? | ?
CCOc1ccc(S(=O)(=O)Nc2ccc(OC)c(Cl)c2)c2cccnc12 | -2%[46.1 µM] | · | -17% | · | -11% | -11%[46.1 µM]
Cc1c(OCc2ccccc2)cccc1OCc1ccccc1 | -3% | 18 | i | 21* | -2% | 39%
CCc1nn2cc(-c3ccccc3)nc2s1 | 8.2µM* | 5 | · | 6 | · | 18µM*
O=C(NCc1cccs1)c1ccc(CS(=O)(=O)c2ccc(Cl)cc2)o1 | 12µM* | -24 | -16% | -2 | -14% | -14%
CCOC(=O)c1ccc(NC(=O)CC2C(=O)N(c3ccc(F)cc3)C(=O)N2Cc2ccc(C)cc2)cc1 (centres undefined) | -11%[46.1 µM] | · | -6% | · | -12% | ?
Clc1ccc2oc(-c3ccccc3)cc(=NCCCN3CCOCC3)c2c1 | · | 93* | -16% | 25* | -18% | ?
COc1ccc(NC(=S)c2ccc3ccccc3n2)cc1 | · | 60* | · | 45* | · | ·
O=C(O)C12C3CCC(O3)C1(C(=O)O)C1CCC2O1 (centres undefined) | 8%[46.1 µM] | · | -16% | · | -15% | 2%
Cc1cccc(NC(=O)CSc2nnc(NC(=O)c3ccco3)s2)c1 | 10% | 43* | · | 26 | · | 2%
CC(C)c1ccc(C(C(=O)NC2CCCCC2)N(C(=O)c2csnn2)C2CC2)cc1 (centres undefined) | -1%[46.1 µM] | -7 | -2% | -6 | -17% | 6.3µM*
C=CCOC(=O)N[C@@H](Cc1ccccc1)C(C(=O)OC)=C(C)NCc1ccccc1 | · | · | · | · | · | -11%[14.2 µM]
Nc1c(C(=O)Nc2ccc3c(c2)OCCO3)nnn1Cc1cccc(Br)c1 | -5%[46.1 µM] | · | -23% | · | ? | -12%
Cc1ccc(C(=O)N/N=C/c2ccc(-c3cccc(C(F)(F)F)c3)o2)cn1 | ? | 16 | ? | -4 | ? | ?
O=C(NC1CCc2ccccc21)c1cc(COc2cncc(Cl)c2)on1 (centres undefined) | ? | 67* | ? | 57* | -19% | 24%[46.1 µM]
CC(C)(C)C(=O)Nc1ccc(C(=O)OC2CCCCC2)cc1 | ? | 102* | -10% | 50* | -5% | ?
CCCCCC(=O)N1C[C@H](O)[C@@H](n2cc(-c3ccc(F)cc3)nn2)C[C@H]1c1ccccc1 | 3%[46.1 µM] | · | · | · | · | ·
O=C1c2ccccc2C(=O)C1c1nccc2ccccc12 | ? | 97* | -13% | 41* | 0% | 2.5µM*
CC(CCC(=O)O)C1CCC2C3CC[C@H]4CC(O)CC[C@@]4(C)C3C=C[C@]12C (some centres undefined) | · | · | i | · | -11% | ·
SMILES | LASV entry inh | Shiga inhibitor | Vaccinia mCherry | Cycloheximide cs | VACV Venus inh | Marburg entry inh
Cc1ccc(C)c(CN2C(=O)C(O)(c3c[nH]c4ccccc34)c3ccccc32)c1 (centres undefined) | ? | · | -20% | · | -21% | ?
CC(C)(C)c1ccc(S(=O)(=O)N2CCN(c3ncccn3)CC2)cc1 | -13% | -10 | -17% | 0 | -20% | -6%[14.2 µM]
O=C(CCn1nnc2ccccc21)N1CCN(c2ccccc2)CC1 | 16% | 78* | -9% | 27 | -1% | 2%
CCOC(=O)c1ccc(N2C(=O)c3n[nH]c(-c4cccs4)c3C2c2ccc(O)c(OC)c2)cc1 (centres undefined) | ? | · | -12% | · | -13% | ?
CCC(CC)NC(=O)Nc1cccc(C)c1C | · | 19 | · | 1 | · | ·
CCOC(=O)N/N=C1\C[C@@H](O)[C@@H](O)[C@@H]2[C@@H]3C(=O)N(C[C@@H]4CCCO4)C(=O)[C@@H]3CC[C@@H]12 | · | · | · | · | · | 6%[14.2 µM]
CCOC(=O)c1sc(-c2ccccn2)nc1C | 17% | 112* | i | 45* | -12% | ?
COc1cc2ccccc2cc1C(=O)Nc1ccc2oc(-c3ccccc3)nc2c1 | -10%[46.1 µM] | · | -22% | · | -5% | ·
CN1C(=O)CSc2ccc(NC(=O)N3CCc4ccccc43)cc21 | -16% | 25 | -27% | -2 | ? | ?
Cc1ccc(O)c(N=NC2=C(O)CC(C)(C)CC2=O)c1 | ? | 56* | ? | 56* | ? | 10µM*
Cc1cc(=O)[nH]c(N/N=C/c2ccc(Br)s2)n1 | -1% | 29 | -6% | 27* | -20% | ?
COC(=O)N1CCN(c2ccc(Cl)c(Cl)c2)CC1 | ? | -8 | · | 6 | · | ?
COc1ccc(O)c(CN2CCC3(CCC(CNC(=O)c4ccccc4)O3)CC2)c1 (centres undefined) | · | · | -17% | · | -17% | ·
CCOC(=O)c1ccc(NC(=S)NC(=O)C2CCCC2)cc1 | 4%[46.1 µM] | 21 | -14% | 27* | -4% | -8%[46.1 µM]
CCc1nnc(NS(=O)(=O)c2ccc(N/C=C\C(=O)c3cccc(OC)c3)cc2)s1 | -7% | 72* | -5% | 32* | 1% | -11%[14.2 µM]
CCC1CCCCN1C(=O)CSc1nnc(-c2c[nH]c3ccccc23)o1 (centres undefined) | 12% | 28 | -25% | 16* | -11% | 2%
COc1ccc(NC(=O)c2cc3ccccc3cc2O)cc1 | -38% | 62* | -20% | 33* | -23% | 1.1µM*
Cc1nc2ccccn2c1C(=O)/C=C/c1ccc(F)cc1 | ? | 95* | · | 54* | ? | -28%
CCOc1ccc(CNC(=O)c2cc3oc4ccccc4c3n2C)cc1 | ? | 33 | 10µM*! | 13 | 7% | 4µM*
O=C(CC1SC(=O)N(c2ccccc2)C1=O)Nc1cccc2ccccc12 (centres undefined) | -1% | 38 | ? | 21* | -8% | -12%[46.1 µM]
Clc1ccc(Cn2c(/C=C/c3ccco3)nc3ccccc32)cc1 | -4% | 187* | i | 216* | -4% | ?
CCOC(=O)C1CCCN(/C=C2\SC(=S)N(CC)C2=O)C1 (centres undefined) | · | 16 | · | 7.9* | · | 3%
CC(C)OC(=O)c1c(-c2ccc(C(C)C)cc2)csc1NC(=O)C1CCCO1 (centres undefined) | 5.6µM* | -17 | -11% | -4 | -6% | ?
Cc1nc2ccc(NC(=O)c3ccc([N+](=O)[O-])cc3)cc2[nH]1 | ? | 24 | -12% | 14* | -8% | -4%
O=C(N/N=C/c1cccs1)c1ccc2nc[nH]c2c1 | · | 49 | -12% | 20 | -3% | ·
COc1cccc(C(=O)N/N=C(/c2ccccc2)c2ccccn2)c1 | ? | -10 | 2µM* | -2 | ? | ?
O=c1c2ccccc2nnn1Cc1ccc2ccccc2c1 | -3% | 38 | -3% | 25* | -3% | ?
Cc1[nH]nc2ccc(-c3cncc(OC[C@@H](N)Cc4c[nH]c5ccccc45)c3)cc12 | · | · | ? | · | 0.89µM* | ·
Cc1ccc2cc(NC(=O)c3ccccc3C)ccc2n1 | -17%[46.1 µM] | 81* | -11% | 34* | -27% | 18%[46.1 µM]
C[C@@H]1CCCCO[C@H](CN(C)C(=O)Nc2ccc3c(c2)OCO3)[C@@H](C)CN([C@H](C)CO)C(=O)c2cc(NS(=O)(=O)c3ccc(F)cc3)ccc2O1 | · | · | -28% | · | ? | ·
